Measurements published in PubChem BioAssay (NCATS).
Where “and” joins values, the source holds several entries; their conditions need not be identical. Equal values may be shown once. Inconclusive results are not listed. Calls of active or inactive are those of the source. Unless noted, the call rests on the fitted dose curve; in most records, active means well fitted curve in the direction sought with a large enough effect; inconclusive means small, poorly fitted or top-dose-only effect, or another doubt; inactive means no such curve, though single readings can be large; an effect the other way counts as inactive or inconclusive.

Columns and labels:
[1] = target: Alpha-galactosidase A (Homo sapiens) (UniProt P06280); assay: Counterscreen for Glucocerebrosidase Inhibitors: qHTS Assay for Human alpha-Galactosidase at pH 4.5 (AID 992); conditions: purified enzyme, fluorogenic substrate; series mostly up to 76.9 µM; further: 0% is about no effect
Method in brief: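 Steps: enzyme (2 nM final), then compound across 0.7 nM to 77 uM, then 80 uM fluorogenic galactopyranoside substrate; incubate 20 min at room temperature; quench at pH 10; measure fluorescence at 365/440 nm.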

[2] = target: alpha-glucosidase (Oryza sativa, rice) (UniProt Q653V4); assay: Counterscreen for Glucocerebrosidase Inhibitors: qHTS Assay for Rice alpha-Glucosidase at pH 5.0 (AID 997); conditions: rice alpha-glucosidase enzyme activity; series mostly up to 76.9 µM;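 further: 0% = full activity with enzyme and -100% = basal without enzyme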
Method in brief: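 Endpoint fluorogenic assay at pH 5.0: compounds (0.7 nM to 77 uM) titrated against 4 nM rice enzyme and 400 uM 4-MU-alpha-glucoside for 20 min at room temperature; NaOH/glycine stop, read ex 365/em 440 nm, Hill-fitted AC50.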

[3] = Validation of Assay for Modulators of Lamin A Splicing (AID 1459; active means well fitted curve in the direction sought with a large enough effect in the signal ratio; the % refers to the signal ratio;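 further: cells exposed to compound for two days before reading; 0% is about no effect; ratio rise marks activators and ratio drop marks inhibitors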); conditions: Lamin A splicing dual RFP/GFP fluorescence reporter; series mostly up to 9.22 µM
Method in brief: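 Dual-reporter HeLa S3 line (lamin A-EGFP minigene, DsRed2) treated with compounds 48 hrs, 0.5% DMSO final. Endpoint: EGFP/DsRed2 total intensity ratio from laser-scanning microplate cytometry.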

[4] = qHTS Assay for Lipid Storage Modulators (AID 1519; calls by dose curve; on activity change, negative = inhibition: on the % scale 0 is the no-effect control and ±100 the full control effect); conditions: Drosophila S3 cells, BODIPY lipid droplet/cell ratio, laser cytometry, cells loaded with oleic acid
Method in brief: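 Cells seeded at 5,000 per well were treated with compounds over a concentration series and loaded with oleic acid (400 uM, as added). Lipid droplet fluorescence (488 nm excitation, 500-530 nm channel) was read by laser-scanning cytometry and normalized to 20 uM Triacsin C.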

[5] = target: DNA repair nuclease/redox regulator APEX1 (Homo sapiens) (UniProt P27695); assay: qHTS Validation Assay for Inhibitors of the Human Apurinic/apyrimidinic Endonuclease 1 (APE1) (AID 1705;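 further: TAMRA fluorescence gain over two minutes as APE1 cuts a quenched THF abasic duplex; on the % scale 0 is the no-effect control and ±100 the full control effect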); conditions: purified APE1 endonuclease activity, fluorescence, titration; series mostly up to 57.1 µM
Method in brief: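 Substrate: 50 nM final fluorophore/quencher THF-abasic duplex. Enzyme preincubated with compounds 15 min, RT. Progress derived from fluorescence difference, third minus first kinetic read.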

[6] = Counterscreen for APE1 Inhibitors: Fluorescent Dye Displacement Validation Assay (AID 1707); conditions: fluorescent dye displacement from DNA; series mostly up to 57.1 µM;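 further: plate controls were ThO with dsDNA and no compound for no effect and ThO without dsDNA for full effect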
Method in brief: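 Reaction mixture of 250 nM Thiazole Orange and 50 nM double-stranded abasic-site DNA was dispensed, compounds were pin-transferred, and fluorescence was read at endpoint (480 nm ex, 540 nm em). Reduced fluorescence indicated dye displacement by DNA binding.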

[7] = qHTS for differential inhibitors of proliferation of Plasmodium falciparum line 7G8 (AID 1815); conditions: Plasmodium falciparum 7G8 proliferation inhibition; series mostly up to 28.7 µM;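 further: parasite growth measured after three days of incubation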; further: potency means the concentration at half of the fitted maximal effect;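 on activity change, negative = inhibition: plate controls were vehicle wells for no effect and reference inhibitor wells for full effect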
[8] = qHTS for differential inhibitors of proliferation of Plasmodium falciparum line 3D7 (AID 1876); further: potency means the concentration at half of the fitted maximal effect; conditions: P. falciparum 3D7 proliferation inhibition; series mostly up to 28.7 µM
[9] = qHTS for differential inhibitors of proliferation of Plasmodium falciparum line D10 (AID 1877); conditions: series mostly up to 28.7 µM;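 further: parasites grown with compound for 72 h before DNA staining; plate controls were vehicle wells for no effect and reference inhibitor wells for full effect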
[10] = qHTS for differential inhibitors of proliferation of Plasmodium falciparum line HB3 (AID 1886); conditions: Potency: Plasmodium falciparum HB3 proliferation inhibition; series mostly up to 28.7 µM;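 further: parasites grown with compound for 72 h before SYBR Green readout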; further: potency means the concentration at half of the fitted maximal effect;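 on activity change, negative = inhibition: plate controls were vehicle for no effect and reference inhibitor for full effect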
[11] = qHTS Assay for Modulators of Human Peripheral Myelin Protein 22 (PMP22) Expression/Activity (AID 1967; active means well fitted curve in the direction sought with a large enough effect in the signal ratio; the % refers to the signal ratio;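 further: 0% = untreated cells and 100% end not stated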); conditions: Cell-based PMP22 reporter, dual-color luciferase ratio, 0% = compound-free control cells, mouse Pmp22 promoter in mouse Schwann cells; series mostly up to 115 µM
Method in brief: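 Engineered MSC80 cells, Pmp22-promoter green and EF-alpha red luciferase reporters; 24h compound treatment at 37 °C. Concentration-response fits on green, red and ratio signals, each overlap-corrected, with %Activity normalized to untreated wells.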

[12] = target: Ferritin light chain (Equus caballus) (UniProt P02791); assay: qHTS Validation Assay for Identification of Novel General Anesthetics (AID 2323); conditions: horse apoferritin, anesthetic-site fluorescent probe displacement; series mostly up to 76.9 µM; further: on the % scale 0 is the no-effect control and ±100 the full control effect
Method in brief: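 Normalized fluorescence response, scaled between free 1-AMA and 1-AMA/apoferritin complex, fitted to a four-parameter Hill equation for concentration-effect values. Binding mix: 10 uM horse-spleen apoferritin, 50% saturated 1-AMA in PBS; read 380/535 nm after 10 min.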

[13] = target: ATP-dependent DNA helicase Q1 (Homo sapiens) (UniProt P46063); assay: qHTS Validation Assay for Inhibitors of RecQ-Like Dna Helicase 1 (RECQ1) (AID 2353); conditions: recombinant RECQ1 helicase DNA unwinding assay; series mostly up to 25.6 µM;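 further: plate controls were DMSO vehicle for no effect and enzyme-free control for full effect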
Method in brief: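 RECQ1T1 50 nM; forked duplex (20 bp + 30-nt ss tails) 200 nM, ATP 2 mM final; pH 8.0, 2 mM MgCl2, 2.5 ug/ml poly(dI-dC); 15 min compound preincubation; discontinuous kinetic read over 2 h at RT.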

[14] = qHTS for differential inhibitors of proliferation of Plasmodium falciparum line GB4 (AID 1816); conditions: Potency: Plasmodium falciparum GB4 proliferation inhibition; series mostly up to 28.7 µM;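 further: parasite growth measured after 72 h incubation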; further: potency means the concentration at half of the fitted maximal effect;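 on activity change, negative = inhibition: 0% = vehicle DMSO and -100% = reference inhibitor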
[15] = qHTS for differential inhibitors of proliferation of Plasmodium falciparum line W2 (AID 1883); conditions: Potency: Plasmodium falciparum W2 proliferation inhibition; series mostly up to 28.7 µM;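 further: parasites grown with compound for 72 h before lysis and staining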; further: potency means the concentration at half of the fitted maximal effect;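 on activity change, negative = inhibition: 0% = vehicle wells and -100% = control inhibitor wells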
[16] = Cell Viability - LYMP2-020 (AID 986); conditions: series mostly up to 92.2 µM;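 further: plate controls were DMSO only for no effect and tetraoctylammonium bromide at 92 µM for full effect; nearly all actives have a fitted effect of over 55% in size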
Method in brief: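 Cytotoxicity in qHTS format: luminescent ATP readout from CellTiter-Glo after 24 h compound exposure at 37 C in complete medium. LYMP2-020 lymphoblastoid cells were seeded at 2500/well; concentration-response data fitted to the Hill equation for AC50.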

[17] = Cell Viability - LYMP2-022 (AID 987); conditions: LYMP2-022 lymphoblastoid cell viability; series mostly up to 92.2 µM;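 further: cells exposed to compound for 24 hr; 0% = DMSO alone and full effect = tetraoctylammonium bromide at 92 µM; nearly all actives have a fitted effect of over 55% in size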
Method in brief: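 Cytotoxicity read as decreased cellular ATP (CellTiter-Glo luminescence, 30 min room temperature) after 24 hours compound exposure of 2500 lymphoblastoid LYMP2-022 cells/well at 37 C. Concentration-response data fitted with standard Hill equation for AC50.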

[18] = Cell Viability - LYMP2-026 (AID 989); conditions: LYMP2-026 lymphoblastoid cell viability, qHTS; series mostly up to 92.2 µM; further: on the % scale 0 is the no-effect control and ±100 the full control effect; nearly all actives have a fitted effect of over 50% in size
Method in brief: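 Cytotoxicity read as ATP-dependent luminescence (CellTiter-Glo, 30 min room temperature) after 24 h compound treatment at 37 C. LYMP2-026 lymphoblastoid line seeded at 2500 cells/well; AC50 derived by standard Hill equation.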

[19] = target: Endonuclease 4 (Escherichia coli (strain K12)) (UniProt P0A6C1); assay: Counterscreen for APE1 Inhibitors: qHTS Validation Assay for Inhibitors of Endonuclease IV (AID 1708); further: on the % scale 0 is the no-effect control and ±100 the full control effect; conditions: E. coli endonuclease IV, DNA cleavage fluorescence; series mostly up to 57.1 µM
Method in brief: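 Incision of a double-stranded 50 nM TAMRA/BHQ-2 abasic substrate was followed kinetically (525/598 nm, reads every 60 s) after 15 min enzyme–compound preincubation with 2 nM EndoIV in pH 7.5 Tris buffer with MgCl2, DTT and Tween-20; concentration-response format.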

[20] = qHTS Assay for Identification of Small Molecule Inducers of Hypoxia Response (AID 2120; active means well fitted curve in the direction sought with a large enough effect in the signal ratio, with a control signal flat, not every such curve was filed as active; the % refers to the signal ratio; further: 0% is about no effect); conditions: hypoxia response reporter cells, beta-lactamase ratio readout; series mostly up to 104 µM
Method in brief: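 Reporter induction read as the CCF4 blue/green (460nm/530nm) emission ratio after 2.5 h dye loading at room temperature. ME-180 HRE-beta-lactamase cells received titrated compounds for 17 h at 37 degrees Celsius; AC50 values derived.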

[21] = measured here: cell count channel max response
[22] = measured here: lipid channel max response

Sequence of Alpha-galactosidase A (Homo sapiens) (P06280 whole entry, looked up): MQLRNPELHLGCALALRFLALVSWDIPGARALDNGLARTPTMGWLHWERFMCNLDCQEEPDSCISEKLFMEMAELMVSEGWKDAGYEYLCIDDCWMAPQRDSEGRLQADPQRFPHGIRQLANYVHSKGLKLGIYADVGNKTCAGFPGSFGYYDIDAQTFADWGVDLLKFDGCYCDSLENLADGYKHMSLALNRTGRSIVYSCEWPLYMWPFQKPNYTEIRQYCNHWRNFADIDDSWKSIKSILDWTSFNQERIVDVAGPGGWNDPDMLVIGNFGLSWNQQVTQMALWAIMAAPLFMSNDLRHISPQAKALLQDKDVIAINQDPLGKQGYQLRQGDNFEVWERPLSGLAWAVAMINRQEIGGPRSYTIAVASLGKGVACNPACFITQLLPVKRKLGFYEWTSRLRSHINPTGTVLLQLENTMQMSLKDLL
Sequence of Ferritin light chain (Equus caballus) (P02791 2-175 limits assumed): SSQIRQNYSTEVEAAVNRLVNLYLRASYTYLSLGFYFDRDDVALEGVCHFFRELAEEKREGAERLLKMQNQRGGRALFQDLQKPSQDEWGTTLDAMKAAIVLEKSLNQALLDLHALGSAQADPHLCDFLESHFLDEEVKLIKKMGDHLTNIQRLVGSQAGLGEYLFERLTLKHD
Sequence of DNA repair nuclease/redox regulator APEX1 (Homo sapiens) (P27695 whole entry, looked up): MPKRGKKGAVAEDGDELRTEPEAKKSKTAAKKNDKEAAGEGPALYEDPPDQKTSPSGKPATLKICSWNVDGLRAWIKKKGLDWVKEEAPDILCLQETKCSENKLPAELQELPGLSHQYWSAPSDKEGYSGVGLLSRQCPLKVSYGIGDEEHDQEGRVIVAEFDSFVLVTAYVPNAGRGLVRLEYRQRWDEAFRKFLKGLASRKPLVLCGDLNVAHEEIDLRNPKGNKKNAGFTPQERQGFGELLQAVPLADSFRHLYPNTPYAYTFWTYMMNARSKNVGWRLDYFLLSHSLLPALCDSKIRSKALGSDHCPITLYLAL
Sequence of ATP-dependent DNA helicase Q1 (Homo sapiens) (P46063 whole entry, looked up): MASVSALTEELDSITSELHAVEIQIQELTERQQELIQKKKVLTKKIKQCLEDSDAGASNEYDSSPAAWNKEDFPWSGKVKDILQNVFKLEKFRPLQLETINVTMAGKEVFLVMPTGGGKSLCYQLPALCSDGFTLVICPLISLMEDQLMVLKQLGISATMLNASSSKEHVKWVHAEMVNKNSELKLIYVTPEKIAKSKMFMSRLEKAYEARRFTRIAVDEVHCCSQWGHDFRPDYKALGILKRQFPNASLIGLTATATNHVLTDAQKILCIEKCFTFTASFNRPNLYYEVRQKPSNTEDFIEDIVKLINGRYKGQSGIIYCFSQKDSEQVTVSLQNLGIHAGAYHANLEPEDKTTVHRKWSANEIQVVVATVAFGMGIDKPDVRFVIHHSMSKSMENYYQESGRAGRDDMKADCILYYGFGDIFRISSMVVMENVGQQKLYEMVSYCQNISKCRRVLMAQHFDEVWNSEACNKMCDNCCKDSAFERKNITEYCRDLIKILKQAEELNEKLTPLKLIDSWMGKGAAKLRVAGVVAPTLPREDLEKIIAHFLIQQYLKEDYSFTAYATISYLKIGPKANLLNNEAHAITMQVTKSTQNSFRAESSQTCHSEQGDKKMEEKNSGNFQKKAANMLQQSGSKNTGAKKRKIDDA

O=C1NCC2(CCN(CCc3ccccc3)CC2)O1
-3.3% and 25.9% and -24.6%: max response [4, 21]
-4.45% and 48.5% and -24.1%: max response [4, 22]
inactive: outcome [1] | outcome [2] | outcome [3] | activity change, negative = inhibition ([4]; at 25.7 µM (top of the series)) -2.42% | activity change, negative = inhibition ([4]; at 57.5 µM (top of the series)) 11.9% and -0.152% | outcome [5] | outcome [6] | Potency [7] | Potency [8] | Potency [9] | Potency [10] | outcome [11] | outcome [12] | outcome [13]

CC(=O)CCCCn1c(=O)c2c(ncn2C)n(C)c1=O
inactive: outcome [1] | outcome [2] | activity change, negative = inhibition ([4]; at 25.7 µM (top of the series)) -2.17% | activity change, negative = inhibition ([4]; at 57.5 µM (top of the series)) 7.3% | outcome [5] | outcome [6] | Potency [7] | Potency [14] | Potency [8] | Potency [9] | Potency [15] | Potency [10] | outcome [12] | outcome [13]
6.56% and 15.7%: max response [4, 21]
4.54% and 26.5%: max response [4, 22]

CCCNC(=O)NS(=O)(=O)c1ccc(Cl)cc1
8.45%: max response [4, 21]
7.5%: max response [4, 22]
inactive: Potency [16] | Potency [17] | Potency [18] | outcome [1] | outcome [2] | activity change, negative = inhibition ([4]; at 25.7 µM (top of the series)) -1.71% | outcome [5] | outcome [6] | outcome [19] | Potency [7] | Potency [14] | Potency [8] | Potency [9] | Potency [15] | Potency [10] | outcome [20] | outcome [12] | outcome [13]

CCCCCCCCCCCC1=C(O)C(=O)C=C(O)C1=O
14.8% and -11.9%: max response [4, 21]
24.3% and -12.6%: max response [4, 22]
inactive: activity change, negative = inhibition ([4]; at 57.5 µM (top of the series)) 11.6% and 5.79%

COc1ccc(C2Sc3ccccc3N(CCN(C)C)C(=O)C2OC(C)=O)cc1 (stereo unspecified)
inactive: activity change, negative = inhibition ([4]; at 57.5 µM (top of the series)) 6.14%
23.3%: max response [4, 22]
15.8%: max response [4, 21]

Clc1ccc(Cn2c(CN3CCCC3)nc3ccccc32)cc1
-12.8%: max response [4, 22]
active: Potency [7] 7.08 µM | Potency [14] 10 µM | Potency [8] 11.2 µM | Potency [15] 5.62 µM | Potency [10] 11.2 µM
inactive: outcome [1] | outcome [2] | outcome [3] | activity change, negative = inhibition ([4]; at 25.7 µM (top of the series)) -4.13% | outcome [5] | outcome [6] | outcome [19] | outcome [13]
-8.03%: max response [4, 21]

COc1ccc2c3c1OC1C[C@@H](O)C=C[C@@]31CCN(C)C2 (stereo partly specified)
-1.31% and -11.1%: max response [4, 22]
1.47% and -27.6%: max response [4, 21]
inactive: activity change, negative = inhibition ([4]; at 25.7 µM (top of the series)) -1.59% | activity change, negative = inhibition ([4]; at 57.5 µM (top of the series)) -3.75%

O=c1cc(-c2ccccc2)oc2cc(O)cc(O)c12
-20.8% and 15.3% and -13.5%: max response [4, 22]
-13.1% and 8.12% and 6.97%: max response [4, 21]
inactive: activity change, negative = inhibition ([4]; at 25.7 µM (top of the series)) -11.6% | activity change, negative = inhibition ([4]; at 57.5 µM (top of the series)) 1.96% and -20.6%
